From ChEMBL document CHEMBL3988442, “University of Dundee, Small-Polar-MMV Screening Library” (2021)
Screen size: about 53,000 compounds; about 900 (1.7%) showed an effect of 50% or more. This is one part of a sample in which strong results are shown more often than they occur.

system: Mycobacterium tuberculosis; experiment: Cornell - Phenotypic assay to identify agents that inhibit growth of Mycobacterium tuberculosis; assay type: functional; set-up: scale not given: direction of the effect not stated beside the values; settings: 10 mM as filed; unlikely as a test dose

Row | Compound | Percent Effect
1 | CS(=O)(=O)NC[C@H]1OC[C@H]2CN(CCc3ccccc3)CC[C@H]21.O=C(O)C(F)(F)F | 1.676%
2 | CO[C@@H]1CC[C@H]2[C@H]1OCCN2C(=O)COc1ccc(F)cc1 | 15.86%
3 | Cc1cc(CNc2cc(Cl)ccc2Cl)no1 | 51.97%
4 | O=S(=O)(N1CCCCCC1)N1CCN(Cc2ccc(F)cc2Br)CC1 | 10.21%
5 | COc1ccc(C2CNCCN2C(=O)c2cccc3cccnc23)cc1 (configuration not stated) | -23.3%
6 | CN(C)CCNC(=O)CC1CCN(c2cccnn2)CC1 | 8.308%
7 | O=C(NCC1CCOC1)c1cc(-c2ccc(Cl)cc2)n[nH]1 (configuration not stated) | -7.527%
8 | CC(C)CN1C[C@H]2C[C@H](C(=O)Nc3cccnc3)[C@@H](C1)O2 | 6.477%
9 | Cc1noc(CN(Cc2ccc3c(c2)OCO3)C2CCCC2)n1 | 4.979%
10 | Cn1cc(C2CCCN2C(=O)c2cn(-c3ccccc3)nn2)cn1 (configuration not stated) | -26.03%
11 | CCc1noc(CNc2ccc(C(=O)N3CCCC3)cc2C)n1 | -69.23%
12 | COCc1noc(-c2ccc(N(C)Cc3ncccc3C)nc2)n1 | 3.239%
13 | O=C(c1cc(-n2cnnn2)ccc1Cl)N1CCCCCC1 | 22.48%
14 | COC1CCN(C(=O)CC(C)(C)C)CC(=O)N(C)c2ccccc21 (configuration not stated) | 2.903%
15 | COCC1CCCN(C(=O)c2ccc(NC(=O)CC(C)C)c(C)c2)C1 (configuration not stated) | -1.652%
16 | COc1ccc(C(NCc2ccc(C#N)cc2)C2CC2)cc1.Cl (configuration not stated) | -15.68%
17 | CCOc1ccccc1CN(C)C(=O)CN1C(=O)OC[C@@H]1C(C)C | -25.38%
18 | CCc1sc(-c2nnc(CNCCn3cc(C)cn3)o2)cc1C | 69.26%
19 | Cc1cnn(CC2CN(CC(=O)N(C)Cc3cnn(C)c3)CCO2)c1 (configuration not stated) | -28.01%
20 | CCCc1nnnn1CC(=O)NCc1cccc(C)c1 | 14.77%
21 | CC(Cn1ccnc1)NCc1csc2c1CCCC2 (configuration not stated) | 52.3%
22 | O=C(O)C(F)(F)F.O=C(c1cocn1)N1C[C@H]2CCC[C@@]2(COc2ccccn2)C1 | 78.33%
23 | CC(C)c1nn(C)c(N(C)C)c1CNCc1ccnn1C | 65.83%
24 | Cc1cc(C(=O)Nc2cccn(Cc3ccc(F)cc3)c2=O)no1 | 24.65%
25 | Cn1ncc2c(N3CCS(=O)(=O)CC3)nc(C3CCCC3)nc21 | -13.36%
26 | O=C(O)C(F)(F)F.O=C1N(CC2CC2)CCC12CCN(Cc1ccoc1)CC2 | -1.631%

Row | Compound | Percent Effect
27 | CCOCC1CN(S(=O)(=O)Cc2ccccc2)Cc2nccn2C1 (configuration not stated) | 3.802%
28 | Cn1nc(CNS(=O)(=O)Cc2ccccc2F)c2c1CCCC2 | 24.49%
29 | CN(CCS(=O)(=O)c1cc(Cl)ccc1Cl)CC(N)=O | 108.8%
30 | Cc1nc([C@@H]2C[C@@H]3CCN(C(=O)Cc4cccs4)C[C@H]3O2)no1 | 53.11%
31 | OCC(CO)N1CCCC(Cc2ccnc(Nc3ccccn3)c2)C1 (configuration not stated) | 10.34%
32 | CCOc1ncccc1CNCc1c(C)nn(C)c1N(C)C | -13.13%
33 | COc1ccccc1N1CCC(CNCc2ccc(C#N)cc2)C1 (configuration not stated) | 28.32%
34 | Cc1ccccc1OCCN1CCn2c(C)nnc2C1 | -10.78%
35 | CN1CCCC1CCNC(=O)c1ccccc1-n1cnc(CN)c1 (configuration not stated) | -39.2%
36 | CN(C)c1ncc(-c2cc(C(=O)O)n(CC3CC3)c2)cn1 | 80.35%
37 | CN1CCOC(CN(C(=O)CCc2cnn(C)c2)c2nccs2)C1 (configuration not stated) | -11.48%
38 | CCc1ccc(S(=O)(=O)Nc2c(C)cccc2C(=O)O)s1 | 52.73%
39 | CC(C(=O)N1CCOCC1)N1CCN(Cc2nccn2C)CC1 (configuration not stated) | -9.72%
40 | Cc1cnc(N2CCOC3(CCCN(C(=O)C(C)C)C3)C2)nc1 (configuration not stated) | 8.771%
41 | CCOCC(=O)Nc1nccn1Cc1ccc(Br)cc1 | 58.9%
42 | COc1cc2nc(NCc3scnc3C)nc(N)c2cc1OC | 13.16%
43 | Cc1nn(C)c(=O)c2nn(-c3ccc(F)cc3)c(C)c12 | 2.323%
44 | CNc1cc(CCNC(=O)C2CCCC2)nc(-c2ccccn2)n1 | 52.1%
45 | CC(C)c1ccc(C#N)c(N2CC(C)(C)[C@@](C)(O)C2)n1 | 23.89%
46 | COc1ccc(OC)c(C2CCN(C3CCOCC3)C2)c1 (configuration not stated) | -54.14%
47 | O=C(CCn1cccn1)N1CC[C@@H](c2ccc3ccccc3c2)[C@H](O)C1 | -1.48%
48 | Cc1ccc(CN2CCc3onc(C(=O)Nc4cccnc4)c3C2)o1.O=C(O)C(F)(F)F.O=C(O)C(F)(F)F | 61.31%
49 | N#Cc1cccnc1N1CCC(OCCc2ccccc2)CC1 | 33.41%
50 | CN(C)c1nccc(C2CN(c3ccccc3)CCO2)n1 (configuration not stated) | 59.44%
51 | CCC1C(=O)NCCN1c1nccc(C)n1 (configuration not stated) | -0.2663%
52 | Cn1ccnc1SCC(=O)NCc1ccc2c(c1)CCC(=O)N2 | -11.99%

Row | Compound | Percent Effect
53 | Cc1nc2sccn2c1CN(CCCN(C)C)Cc1ccccn1.O=C(O)CC(O)(CC(=O)O)C(=O)O | 51.28%
54 | CC(C)n1ccc(-c2cc(C(=O)N3CCN(C)CC3)c3ccccn23)n1.O=C(O)C(F)(F)F | -46.58%
55 | CN1CCCC(c2nnc3n2CCN(S(=O)(=O)c2ccccc2Cl)C3)C1 (configuration not stated) | 2.1%
56 | COc1cccc(NC(=O)NCC2CCCN(C3CCOCC3)C2)c1 (configuration not stated) | -9.956%
57 | CCN(CC)c1ccc(NC(=O)NC(C)Cn2cccn2)cn1 (configuration not stated) | -29.36%
58 | CN(Cc1nnc(C2CC2)n1C)C1CCN(Cc2ccc(F)cc2)C1 (configuration not stated) | 10.51%
59 | COc1ccc(OCc2cc(C(=O)N3CC=CC3)n[nH]2)c(Cl)c1 | 40.41%
60 | Cn1ncc2c(NCCCOc3cccnc3)nc(C3CCCC3)nc21 | -0.5342%
61 | CCc1ccc(-n2c(=O)[nH]c3nc(N4CCSCC4)ncc3c2=O)cc1 | -3.279%
62 | Cl.O=C(CCN1CCCCC1)Nc1c2c(cc3c1CCC3)CCC2 | -6.194%
63 | O=C(c1ccc[nH]1)N1CCOCC2(C1)CN(c1ccccc1)C(=O)CO2 (configuration not stated) | 34.74%
64 | CC(C)Sc1ncccc1C(=O)NCc1ccc(O)cc1 | -23.95%
65 | CN1CCC(NC(=O)Nc2ccc(F)c(-n3cccc3)c2)C1=O (configuration not stated) | 84.66%
66 | CN(Cc1noc(-c2ccccc2)n1)C(=O)CSc1nnc(N)s1 | -22.54%
67 | O=C(NCCN1CCC(c2cccs2)CC1)Nc1cccs1 | 107.5%
68 | CC(=O)NCCN1CCC(c2cccs2)CC1 | 5.988%
69 | CS(=O)(=O)N1CCN(c2ccnc(N3CCCCC3)n2)CC1 | 63%
70 | CCOC(C)c1nc(Cn2cc(C)cn2)cs1 (configuration not stated) | 25.14%
71 | Cl.NCCc1cn(Cc2ccccn2)c2ccccc12 | -5.41%
72 | COc1ccc(NC2CCCN(Cc3cnc(N(C)C)s3)C2)cc1OC (configuration not stated) | 55.76%
73 | CN(Cc1cccnc1)c1nc(-c2ccccn2)nc2c1CCNCC2 | 31.77%
74 | CC(C)NC(=O)C(NC(=O)N1CCN(c2ccc(Cl)cc2)CC1)C(C)C (configuration not stated) | 76.86%
75 | Clc1cnc(NCc2ccccc2N2CCOCC2)nc1 | 11.26%
76 | Cc1cc(C)c2[nH]c(=O)c(CN3CCC(O)(CN(C)C)C3)cc2c1 (configuration not stated) | 15.85%
77 | O=C(CCc1cc2n(n1)CCCNC2)NCCS(=O)(=O)N1CCCC1 | -51.2%
78 | Cc1cc(CNC(=O)N2CCOC(c3ccccc3Cl)C2)no1 (configuration not stated) | -0.6476%

Row | Compound | Percent Effect
79 | CN1CCN(Cc2cn3c(n2)CN(Cc2ccncc2)CC3)CC1 | -19.75%
80 | CNC(=O)CN1CCC(CN(C)CCSc2ccccc2)CC1 | 4.331%
81 | Cc1cnc(CN(C)Cc2cccc(OC(F)(F)F)c2)cn1 | -8.651%
82 | CCCc1nc(CN(CCO)Cc2cc(Br)ccc2F)no1 | 55.91%
83 | Cc1nn(C)cc1-c1cc(C(F)(F)F)nc(NC2CCN(C)CC2)n1 | 11.83%
84 | CCCSc1nc(O)c(CC)c(=O)n1-c1ccccc1 | 98.89%
85 | Cc1ncc2c(n1)CN(CC(=O)Nc1cccnc1)CC2 | -17.74%
86 | O=C(NC1CCCN(Cc2c(F)cccc2F)C1)c1cc[nH]n1 (configuration not stated) | -25.78%
87 | COCCCN(CCOC)C(=O)Nc1ccc(C)cc1C | -5.189%
88 | Cc1ccc(C(=O)N2CCOC(c3ncc(CN(C)C)[nH]3)C2)cc1F (configuration not stated) | 14.93%
89 | OC(COc1ccccc1Br)COC1CCOCC1 (configuration not stated) | 10.03%
90 | COc1ccc(C)cc1NC(=O)c1coc(C)n1 | 8.355%
91 | C/N=C1\c2cc3cc(OC)ccc3n2CCN1Cc1ccccc1.O=C(O)C(F)(F)F | 22.23%
92 | CNc1oc(-c2ccc(S(=O)(=O)N(C)C)o2)nc1C#N | 17.81%
93 | COc1nccnc1-c1cc(NC2CCNCC2)nc2[nH]ccc12 | 48.16%
94 | O=C(CNc1ccc(OC2CCOC2)cc1)NCc1cccs1 (configuration not stated) | 8.02%
95 | CCC(C)Oc1ccc(CNCCNC(C)=O)cc1OC (configuration not stated) | -42.04%
96 | Cc1noc(C)c1CN(Cc1cccs1)C1CCS(=O)(=O)C1 (configuration not stated) | -24.86%
97 | FC(F)(F)c1cc(C2CCCN(c3cnccn3)C2)n2ccnc2n1 (configuration not stated) | 5.193%
98 | CCc1ccc(S(=O)(=O)Nc2ccn(CC(=O)OC)n2)cc1 | 68.94%
99 | Cc1cc(C)n(CCN2CCC(N(C)Cc3nnc(C)n3C)C2)n1 (configuration not stated) | -7.03%
100 | Cc1nn(C(C)C)c2cnn(CC(=O)N3CCSCC3)c12 | -7.998%
101 | CCn1ncc(CN(C)C(=O)c2cc(C(F)(F)F)n(C)n2)c1C | 9.297%
102 | Cc1nc(C)n(CC2CN(Cc3cc(C#N)ccc3F)CCO2)n1 (configuration not stated) | 13.34%
